# Laboratory results: ChEMBL document CHEMBL4888484, “Replenishing the malaria drug discovery pipeline: Screening and hit evaluation of the MMV Hit Generation Library 1 (HGL1) against asexual blood stage Plasmodium falciparum ,using a nano luciferase reporter read-out” (2022)
# The whole screen tested about 4,800 compounds, of which about 420 (8.8%) showed an effect of 50% or more. This is one part of a sample in which strong results are shown more often than they occur.
# Test system: Plasmodium falciparum
# Assay: Confirmatory screen in NF54 nanoGlo assay, in single point, at 2uM, 72h
# Format: functional, Erythrocyte
# Conditions: timepoint 72 hour
row,SMILES,% Inhibition
1,CCCOc1cccc2c(NC3CCN(CCOC)CC3)ccnc12,22%
2,Cn1c2ccc(Br)cc2c2cc(NS(=O)(=O)c3ccccc3)ccc21,4%
3,O=C(O)C1CC=CCC1C(=O)N1CCCCCC1 (centres undefined),2%
4,C[C@@H](CNc1ncc(C(=O)N2CCOCC2)cc1Cl)c1nncn1C,-12%
5,CCCOc1ccc(Nc2cc(C)nc3ccc(Cl)cc23)cc1,42%
6,O=C(C[C@@H]1C(=O)Nc2nc(N3CCOCC3)[nH]c(=O)c21)Nc1ccc(Cl)cc1,9%
7,CN(C)c1ccc(C(=O)N[C@@]2(C)CCS(=O)(=O)C2)cc1,-6%
8,CCC(C)(CC)[C@@](O)(C#CC[N+]1(Cc2ccccc2)CCCCC1)c1ccccc1,7%
9,Cc1cc(NC(=O)c2occc2-c2ccccc2)sn1,-2%
10,CCOC(=O)c1c(C(F)(F)F)[nH]n2c(C(F)F)nnc12,-3%
11,CN1CCc2ncnc(Nc3ccc4nc(N5CCCC5)sc4c3)c2C1,2%
12,CN1CCN(C(=O)[C@H](C(=O)c2ccccc2)n2cc(Cl)ccc2=O)CC1,-9%
13,Cc1cnc(-n2cnnc2)c(-c2ccc(S(C)(=O)=O)cc2)c1,-3%
14,CN(C)C(=O)c1cc2c(s1)CC[C@H](C(=O)NCCN1CCOCC1)C2,6%
15,CCC[C@]1(C)NC(=O)N(c2csc(-c3ccccc3)n2)C1=O,-3%
16,C[C@H]1CS(=O)(=O)C[C@H]1NC(=O)Nc1ccc2ccoc2c1,-5%
17,CCC1CN(CCCN2C(=O)CNC2=O)CCC1c1ccccc1 (centres undefined),0%
18,COc1cc(-c2nc3ccccc3s2)ccc1OCc1cccc2ccccc12,-7%
19,Nc1cc(Br)c(C(F)(F)F)cc1NC(=O)C(F)(F)F,-11%
20,COc1cccc(NC(=O)N2CC(O)CC2C2CCCCC2)c1 (centres undefined),-3%
21,Cc1cc(NC(=O)Cn2c(=O)n(CC(C)C)c(=O)c3sccc32)no1,-13%
22,CCN(CC)CC(O)COc1c(Br)cc(C(C)(C)c2cc(Br)c(OCC(O)CN(CC)CC)c(Br)c2)cc1Br (centres undefined),99%
23,COc1cc(OC)c(OC)cc1CNC(C)C,-2%

row,SMILES,% Inhibition
1,CCNC(=O)c1nc(-c2ccncc2)cs1,-21%
2,Cc1ccccc1[C@H]1CCN(c2ccc(NC(=O)c3ccc(F)cc3)c(C(=O)O)c2)C1,-11%
3,CC(C)CC[C@@H](CCNCCN(C)C)c1ccc(Cl)cc1,96%
4,CC(C)c1cnc(NCCCC[C@H]2CCCO2)nc1,-2%
5,COc1cccc(-c2cc(O)cc(CC[C@H]3CCCCN3)c2)n1,73%
6,C=CCNC(=O)c1cc(Br)cc(Br)c1OC,6%
7,O=C(Nc1nn(Cc2ccccc2)cc1Cl)c1cc(-c2ccc(OC(F)F)cc2)[nH]n1,4%
8,COc1ccc(-c2nn3c(Cc4ccccn4)nnc3s2)cc1OC,4%
9,CC1(C)Oc2ccc(NC(=O)c3ccco3)cc2NC1=O,-2%
10,CCC(=O)Nc1nc2c(OC)cc(NS(=O)(=O)c3c(C)noc3C)cc2s1,-4%
11,CC(C)CS(=O)(=O)Nc1ccccc1C(N)=O,-5%
12,O=S(=O)(c1cccc(Cl)c1)N1CCc2nc(N3CCCCC3)nc(Oc3ccccc3)c2C1,73%
13,CCn1cc(NC(=O)CCn2ncc3c(Cl)cccc32)cn1,-6%
14,COc1cccc(CNC(C)(C)C)c1OCC(=O)NC(C)(C)C,-5%
15,Cn1nnc(Cn2nnc(-c3ccccc3)n2)n1,-11%
16,COC(=O)CN(C(C)C)S(=O)(=O)c1cc(Cl)cc(Cl)c1,3%
17,Cc1cc(C)c(S(=O)(=O)N2CCC(C)(C(=O)NCc3ccc4c(c3)OCO4)CC2)cc1C,3%
18,CNCCCNC(=O)c1ccc(Br)cc1C,5%
19,c1cc(-c2nc3cc4ccccc4cc3[nH]2)nc(-c2nc3cc4ccccc4cc3[nH]2)c1,99%
20,O=C(COc1ccccc1Cl)Nc1ccc(C2(c3ccc(NC(=O)COc4ccccc4Cl)cc3)c3ccccc3-c3ccccc32)cc1,0%
21,Cc1noc(C)c1CC(=O)Nc1cccc(-c2nnco2)c1,3%
22,CS(=O)(=O)Nc1nc2ccc(NC(=O)c3cc(-c4ccccc4)nc4ccccc34)cc2s1,0%
23,CCc1n[nH]c(C(=O)N2CC3CCCN3CC2CC)c1Br (centres undefined),7%

row,SMILES,% Inhibition
1,Clc1ccc(COc2ccc(CNC3CCCCC3)cc2Br)cc1,-4%
2,N#Cc1ccc(C(=O)N[C@H]2CCCc3c2cnn3-c2ccccn2)cc1,2%
3,O=S(=O)(Cc1cc(Cl)cc(Cl)c1)NCCCCn1ccnc1,-6%
4,CC(C)c1nc(C(=O)Nc2ccccc2CN2CCNC2=O)cs1,3%
5,CC(C(=O)Nc1cc(F)ccc1F)N1CCCC(c2nncn2C(C)C)C1 (centres undefined),-3%
6,CCn1c(C)c(C)c2cc(C(=O)Nc3cccc(S(=O)(=O)N4CCOCC4)c3)ccc21,0%
7,CCc1cc(C(=O)N2CCC3(CC2)C[C@H](c2ccccc2)C(=O)N3C)no1,-8%
8,Cc1c(NC(=O)CCc2ccsc2)nnn1Cc1ccccc1F,-10%
9,CCc1cc(C(=O)N(CC)c2ccccc2)c2c(C)noc2n1,-7%
10,CCc1ccc(CN2CCC[C@H](c3ncc[nH]3)C2)nc1,52%
11,Oc1ccc(-c2ncc3n2CCCC3)cc1,4%
12,Cn1cc(CNC(=O)NCC2(Cc3ccccc3)CCC2)cn1,-4%
13,Cc1ccc(Cn2c(=O)c(C(=O)NCc3ccc4c(c3)OCO4)nn(-c3ccc(C(C)C)cc3)c2=O)cc1,64%
14,CC1(C)Cc2nc3ccccc3c(NCc3ccccc3)c2[C@@H](O)C1,44%
15,N#Cc1ccc(NCCc2ccc(O)cc2)cn1,-9%
16,COc1cccc([C@H]2CC(=O)Nc3c2cnn3C)c1,-8%
17,CN(C)CCN(C)c1ccc(Br)cc1NCc1cncn1C,16%
18,COCCCn1c(=O)c2ccccc2n(CC(=O)N2CCc3ccccc32)c1=O,-8%
19,CC(=O)c1cccc(NC(=O)[C@@]23CCC(=O)N2c2ccccc2C(=O)N3C)c1,76%
20,O=C(NCc1cc(F)cc(F)c1)c1csc(C(=O)NC2CC2)n1,-6%
21,O=C(COc1ccccc1)N1CC(n2cnnc2C2CC2)C1,-11%
22,FC(F)Oc1cccc(-c2cc(C(F)(F)F)c3c(-c4ccc5c(c4)OCO5)noc3n2)c1,8%
23,COc1c(Br)cc(Br)cc1C(N)=O,-5%
